The source of these data is the supplement of paper PMC10941209.

SMILES strings stand for the structures. Unmarked numbers belong to inactive results.

The assay has as its system Toxoplasma gondii RH 2F1 tachyzoites (intracellular in HFF). Description: parasite survival relative to DMSO control; higher = less antiparasitic activity, active = 20 or less. Conditions: 1 µM; 72 h. In short, it runs like this:
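Compound at 1 μM was applied for 72 h at 37°C in 5% CO2 to HFF cells in 96-well plates (5 × 10^3 cells/well) that had been infected for 3 h in D2 medium with 5 × 10^3 Toxoplasma gondii RH-2F1 tachyzoites carrying β-galactosidase. The readout was absorbance at 570 nm, 30 min after CPRG addition. Survival is reported as a percentage of the signal from infected wells given DMSO, based on at least 2 biological replicates.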
Regarding `O=C(NN1C(=O)[C@@H]2[C@@H]3C=C[C@@H]([C@H]4C[C@@H]34)[C@@H]2C1=O)c1ccc(C(F)(F)F)cc1`, the parasite survival was 66.1%. For `Nc1c(C(=O)NCc2ccco2)c2nc3ccccc3nc2n1CCN1CCCCC1`, the parasite survival is 37%. The same measure for `COc1nc2ccc(Br)cc2cc1[C@@H](c1ccccc1)[C@@](O)(CCN(C)C)c1cccc2ccccc12`: 14% (active); for `O=C(O)c1sccc1S(=O)(=O)n1ccc2cc(Br)ccc21`: 66.8%.

For the molecule `Nc1nc(O)c(Br)c(-c2cccc(Cl)c2)n1`, the parasite survival is 63.8%. As for `CCN(CC)S(=O)(=O)c1ccc(Cl)c(C(=O)Nc2sc3c(c2C#N)CCCC3)c1`, the parasite survival is 44%. Take `O=C(O)c1cc(-c2ccc(Br)cc2)nc2ccc(Cl)cc12`: the parasite survival was 72.8%. In the case of `Nc1nc(-c2ccccc2)nc2[nH]nc(Nc3ccc(C(F)(F)F)cc3)c12`, the parasite survival is 35.1%. Consider `CN(C)[C@@H]1C(=O)C(C(N)=O)=C(O)[C@@]2(O)C(=O)C3=C(O)c4c(O)c(NC(=O)CN5CCCC5)cc(F)c4C[C@H]3C[C@@H]12`, for which the parasite survival was 34.5%. Under `CCCCCCCCC(CP(=O)(O)C(C)N)C(=O)O` (configuration not stated) stands 62.7%; under `CCCCCOc1ccc(/C=C2\Oc3c(ccc(O)c3O)C2=O)c(O)c1`, 48.2%.

As to `NC(=O)[C@@H]1CC[C@@H]2CN1C(=O)N2OS(=O)(=O)O`, the parasite survival is 39%. For `CCOC(=O)/C=C/[C@H](C[C@@H]1CCNC1=O)NC(=O)[C@H](CC)n1cccc(NC(=O)c2cc(C)on2)c1=O`, the parasite survival was 63.3%. Under `CC(C)/N=c1\cc2n(-c3ccc(Cl)cc3)c3ccccc3nc-2cc1Nc1ccc(Cl)cc1` stands 4.63% (active); under `Nc1cc(-c2nc3ccccc3[nH]2)n[nH]c1=O`, 43%; under `CC(=O)N1CCN(c2ccc(OCC3COC(Cn4ccnc4)(c4ccc(Cl)cc4Cl)O3)cc2)CC1` (configuration not stated), 58.4%. As to `Nc1cc(N)c2nc(-c3ccccc3)c(Nc3ccc(F)cc3)nc2c1`, the parasite survival was 7.94% (active).

Regarding `O=C(O)c1ccccc1Sc1ncnc2sc3c(c12)CCC3`, the parasite survival was 44.2%. The same measure for `CC[N+]1(C/C2=C/CCCCCC2)CCC(NC(=O)C2c3cc(Cl)ccc3Oc3ccc(Cl)cc32)CC1` (configuration not stated): 59.8%; for `CN1CCN(Cc2ccc(-c3cnc4[nH]cc(-c5ccc6[nH]ccc6c5)c4c3)cc2)CC1`: 7.23% (active); for `O=P(O)(O)C(CCCc1cccc(Oc2ccccc2)c1)S(=O)(=O)O` (configuration not stated): 65.2%. Turning to `COc1ccc(SCC(=O)N2c3ccccc3Sc3ccccc32)cc1`, the parasite survival is 47.4%.
